Screening results (PubChem)
VACV Venus inh: vaccinia inhibition (Venus reporter); hit rate 0.46% among 330,000; Potency, µM (top dose mostly 36.5 µM), for the others: at the highest dose activity change, negative = inhibition, usual class: inhibitors; Vaccinia virus Venus reporter expression, fluorescence; AID 720580; calls by dose curve; tested in A549 cells; note: potency is the fitted concentration of half-maximal effect; nearly all actives have a fitted effect of over 30% in size
HCMV inh: inhibitors of human cytomegalovirus | HFF cells, HCMV-luciferase reporter, 72 h; hits give low values | activity change, negative = inhibition, % at 57.5 µM | hit rate 4.5% among 410,000 | AID 1259415; in the data active = activity change below about -60%; inconclusive = no clear call, values can overlap the other calls; inactive = above about -39%
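After 16 h attachment at 37C, HFF cells received test compound and HCMV-luciferase (1 PFU/cell); reporter luminescence read 72 h later, data normalized against buffer-only and known inhibitor Salinomycin.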
MARV entry inh: inhibitors of Marburg virus binding or cell entry; Marburg virus pseudotyped entry inhibition, cell reporter; AID 540276; hit rate 1.8% among 300,000; Potency, µM (titrated, usually from 37.8 µM), without a hit: top-dose activity change, negative = inhibition, usual class: inhibitors; calls by dose curve; tested in HEK293 cells; note: potency is the fitted concentration of half-maximal effect
LASV entry inh: inhibitors of Lassa virus binding or cell entry | Lassa virus pseudotype entry inhibition, cell reporter | Potency, µM (highest dose often 37.9 µM), for the others: at the highest dose activity change, negative = inhibition, hits mostly inhibitors | hit rate 1.2% among 300,000 | AID 540256; calls by dose curve; tested in HEK293 cells; note: potency is the fitted concentration of half-maximal effect; nearly all actives have a fitted effect of over 50% in size
FMDV antiviral: blocks foot and mouth disease virus; hit rate 1.2% among 410,000; FMDV antiviral cell-based qHTS; Potency, µM (top dose mostly 57.9 µM), inactives show at the highest dose activity change, negative = inhibition, hits mostly inhibitors; calls by dose curve; tested in HEK293T cells; note: read-out not given here; potency is the fitted concentration of half-maximal effect; nearly all actives have a fitted effect of over 45% in size
Vaccinia mCherry: vaccinia inhibition (mCherry reporter); hit rate 0.63% among 310,000; Potency, µM (titrated, usually from 36.5 µM), for inactives: at the top dose activity change, negative = inhibition, actives largely listed as inhibitors; Vaccinia virus mCherry reporter infection, fluorescence; calls by dose curve; tested in A549 cells; note: potency is the fitted concentration of half-maximal effect; nearly all actives have a fitted effect of over 35% in size
Active calls of the source: *; i = inactive; ? = inconclusive; / = not tested or not shown; ! = not active in a repeat; [ ] = remark or other dose. Only some compounds are listed: those with a hit (about 6.5% of all), similar ones and a draw of the others. % is set by controls: 0 for no effect and ±100 for the full control effect.

SMILES	VACV Venus inh	HCMV inh	MARV entry inh	LASV entry inh	FMDV antiviral	Vaccinia mCherry
CCC(=O)N(CCC(Cc1ccccc1)c1ccc2c(c1)OCO2)Cc1ccccc1F (centres undefined)	?	-25.1	12.6µM*	?	?	?
CC(NC(=O)C1CC12CCC2)c1ccccc1 (centres undefined)	-0.1%	-61.0*	12.8%	4.7%	9.3%	i
COc1cc(OC)c(NC(=O)CSc2nccn2C)cc1Cl	-0.7%	9.9	-6.7%[46.1 µM]	-3.4%[46.1 µM]	-19.0%	-2.7%
Cc1nc(-c2ccc(NC(=O)c3ccco3)cc2)cs1	/	-83.5*	/	/	11.2µM*	/
O=C1N[C@@H](Cc2ccccc2)C(=O)N2[C@@H]3N(S(=O)(=O)c4ccccc4)c4ccccc4[C@]3(Br)C[C@@H]12	?	-27.6	/	/	0.0%	?
Cn1cc(C(=O)NCc2ccccc2)c(=O)c2cc(S(=O)(=O)N3CCOCC3)ccc21	2.3%	5.0	-1.6%[46.1 µM]	23.3%[46.1 µM]	-2.8%	1.4%
CCc1ccccc1NC(=O)Cn1c(=O)nc(-c2ccccc2)c2ccccc21	-2.3%	41.2	/	3.5%[46.1 µM]	4.0%	-10.8%
c1ccc(OCCSc2nnc3sc4ccccc4n23)cc1	-5.2%	?	2.06µM*	10.3µM*	/	i
CCc1ccc(C(=O)Nc2nc(C)cs2)s1	-18.5%	-33.6	?	1.26µM*	?	-17.7%
Cc1nc(-c2cccc(NC(=O)C(C)Oc3ccccc3)c2)cs1 (centres undefined)	-17.6%	-36.1	-2.0%	8.91µM*	-4.9%	-0.4%
CCn1c(-c2ccccc2F)nc2cc(NC(C)=O)cc(C(=O)N(C)Cc3ccc4nccnc4c3)c21	-11.6%	/	/	/	-10.7%	-12.5%
CC(C)Oc1ccc(C(=O)N(Cc2ccc(N(C)C)cc2)Cc2ccco2)cc1	-3.9%	28.2	-23.9%[46.1 µM]	?	-10.5%	-1.7%
COc1ccc2[nH]c3c(c2c1)CCN=C3C	-21.1%	-91.5*	/	/	-7.4%	i
Oc1ccc(Cl)cc1-c1cc(-c2cccc(Br)c2)n[nH]1	/	-93.2*	?	?	6.5%	/
Cc1ccc(NC(=S)Nc2cccnc2)c(S(=O)(=O)N2CCCCC2)c1	-3.8%	-74.6*	?	?	-18.5%	-2.4%
COc1ccccc1CNc1nc(Nc2ccc(C)cc2C)c2sccc2n1	-8.8%	-76.1*	/	/	?	-11.6%
Cc1nn(-c2ccc(F)cc2)c(Cl)c1/C=C/C(=O)OCC(=O)Nc1c(F)c(F)c(F)c(F)c1F	-1.3%	-71.2*	-0.4%[46.1 µM]	-6.6%	-16.7%	0.0%
O=C(Nc1ccc(NC(=O)c2sc3ccccc3c2Cl)cc1)c1ccco1	-7.3%	-75.8*	?	1.1%	?	-18.0%
Cc1ccc2c(c1)c(N=NC(N)=S)c(O)n2Cc1ccccc1	1µM*	-4.8	?	-13.6%	-6.4%	0.891µM*
Cc1cc(C)c(C)c(C(=O)CSc2nnc(-c3ccc4[nH]c(C)c(C)c4c3)o2)c1C	-6.3%	?	?	?	?	/
COc1ccc(OC2CCN(S(=O)(=O)c3ccc(C(C)=O)cc3)CC2)cc1	/	-63.2*	/	/	-21.5%	/
COc1cccc(OCCSc2nnc3sc4ccccc4n23)c1	-5.7%	39.3	-0.7%	?	-8.6%	/
COc1cc(-c2c(OC)cccc2OC)cc2c1OCCN(C(=O)CCC(=O)c1ccc(F)cc1)C2	17.3%	/	/	/	-7.1%	-2.1%
Cc1[nH]c2ccc(-c3nnc(SCC(=O)c4ccc(F)cc4)o3)cc2c1C	-14.3%	?	-22.4%	9.2µM*	/	-22.5%
COc1ccc2[nH]c3c(c2c1)CCNC3=O	/	-25.0	/	/	7.6%	/
SMILES	VACV Venus inh	HCMV inh	MARV entry inh	LASV entry inh	FMDV antiviral	Vaccinia mCherry
CC(C)n1ncc2c(C(=O)Nc3cccc(C#N)c3)cc(C3CC3)nc21	/	-90.9*	/	/	?	/
CN(C)c1ccc([C@@H]2[C@@H]([N+](=O)[O-])[C@H]3C=Cc4ccccc4N3[C@H]2C(=O)c2ccc(Cl)cc2)cc1	15.4%	-66.9*	-14.4%	-3.6%	-23.5%	-13.1%
Cc1ccoc1C(=O)Nc1ccc2ccccc2c1	-23.2%	42.8	?	10µM*	?	-24.3%
CO[C@H]1[C@H](NC(=O)c2cccs2)c2ccccc2C12CCN(Cc1cccn1-c1ccccn1)CC2	-4.2%	/	/	/	-15.2%	-15.2%
NNC(=O)c1c[nH]c2ccc(OCc3ccccc3)cc12	-17.1%	-31.2	9.1%[46.1 µM]	-16.8%	-0.2%	-23.8%
CCCCNC(=O)C(CC)Sc1nnc(-c2ccc(F)cc2)c(-c2ccc(F)cc2)n1 (centres undefined)	-25.7%	-0.3	/	?	-15.0%	-25.1%
O=C(Nc1cccc(/C=C/c2nc3ccccc3c(=O)[nH]2)c1)c1ccccc1Cl	/	39.7	/	/	11.6%	/
CS(=O)(=O)Nc1ccc(-c2cncc3nccn23)cc1	-5.4%	-9.8	/	/	-17.1%	5.2%
COC1=CC2C(=O)C(C1=O)C1c3ccccc3CC21 (centres undefined)	/	/	-3.0%[14.2 µM]	/	/	/
O=C(Nc1ccc(N2CCN(Cc3ccccc3)CC2)cc1)c1ccco1	-11.9%	-82.5*	-23.5%	-6.8%	5.9%	-6.8%
CC(C)OCCCNC(=O)c1c(N)n(Cc2cccs2)c2nc3ccccc3nc12	28.2µM*	-74.2*	?	?	-29.3%	/
CCOC(=O)c1c(NC(=S)N2CCN(C)CC2)sc(C)c1-c1ccccc1	-8.6%	?	?	8.91µM*	-7.6%	-10.6%
CCN1CCc2nc3sc(C(=O)Nc4cccc(Cl)c4C)c(N)c3cc2C1	-25.8%	?	?	4.2%[46.1 µM]	14.1µM*	?
Cc1ccc(C)c(NC(=S)Nc2cccnc2)c1	-10.1%	-1.3	?	-2.6%	-10.2%	-5.3%
S=c1nc[nH]c2n[nH]nc12	-20.9%	/	/	/	/	10.2%
O=C(NCc1ccc2c(c1)CCN2C(=O)c1ccccc1)c1ccc(Br)o1	-15.6%	-11.5	/	-28.5%[46.1 µM]	-26.5%	-17.5%
CCCCCNC(=O)C(C1CC1)n1c(=O)c(-c2ccccc2)nc2ccccc21 (centres undefined)	-25.6%	-68.9*	/	/	-0.1%	?
CC(C)(C)c1ccc(C(=O)N2CC(=O)Nc3ccc(F)cc3C2c2ccc(F)cc2)cc1 (centres undefined)	-20.4%	-14.4	?	?	-18.0%	-14.5%
Cn1nccc1NC(=O)Nc1cccc(Cl)c1Cl	-0.8%	?	?	-28.2%	-8.8%	i
COCCN1C(=O)NC(c2cccc(F)c2)C(C(C)=O)=C1C (centres undefined)	/	/	-6.0%[14.2 µM]	/	/	/
CS(=O)(=O)c1ccc2nc(N)sc2c1	-7.2%	47.5	12.4%	7.5%	12.2%	-13.3%
COc1cc2c(cc1OC)C(C)N(C(=O)Nc1ccc(F)cc1)CC2 (centres undefined)	/	-101.6*	/	/	-14.6%	/
CN1c2cc(Cl)ccc2-c2nc(SCC(=O)Nc3ccc(F)cc3F)ncc2S1(=O)=O	-29.8%	-63.3*	/	-7.3%[46.1 µM]	?	?
COc1ccc(S(=O)(=O)N2CCCCCC2)cc1C(=O)N(C)CCOc1ccc(Cl)cc1	-8.1%	-39.1	?	17.8µM*	?	-7.2%
CO[C@H]1[C@H](NC(=O)c2cccc(F)c2)c2ccccc2C12CCN(Cc1ccco1)CC2	-5.8%	/	/	/	-6.4%	-4.2%
CC[C@H]1SC2=NC(C)=C(C(=O)OCCOC)[C@@H](c3ccc(C(=O)OC)cc3)N2C1=O	/	/	-19.4%	/	/	/
